# Screens: PubChem, Broad Institute
# esBAF inh: Bmi1 luciferase reporter increase in mESCs, primary screen, esBAF inhibitor project, mouse ES cells, Bmi1 luciferase knock-in, single point; 24 h; 100% = twice the neutral-well signal; reporter increase, % at 12.5 µM; actives 2% (n = 350,000); in the data active means activation above about 40%; inconclusive means no clear call, values can overlap the other calls;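 further: 0% = median of the plate's neutral control wells and 100% = double that signal; a rise in the Bmi1 reporter signal indicates esBAF inhibition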
# Wnt act: Wnt/beta-catenin pathway activators, primary screen, cell-based, plate reader, single point; activation, % at 9.35 µM; Wnt/beta-catenin reporter cell assay, activator; actives 1.2% (n = 300,000); in the data active means activation above about 30%, passing the limit was not always enough; inconclusive means no clear call, values can overlap the other calls;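 further: 0% = neutral control wells and 100% = positive control wells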
# Statin myotox sup: suppressors of statin myotoxicity in C2C12 myotubes, primary screen, cell-based, single point, plate reader | C2C12 myotubes + simvastatin, ATP luminescence, 48 h; scaled: DMSO 0, geranylgeraniol control 100 | rescue of ATP level, % at 7.49 µM | actives 0.78% (n = 330,000) | AID 602340, 2012;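 active means mean ATP rescue above about 67%, or every replicate alone reaching that limit, limit read from the data, passing the limit was not always enough; inconclusive means no clear call, values can overlap the other calls; inactive means mean under the limit and some replicate under it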;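 further: myotubes were challenged with 10 µM simvastatin during compound exposure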
# MITF act: activators of MITF-driven TRPM1 promoter reporter, primary screen, cell-based, SK-MEL-5, luciferase, single point. AID 588334, 2011. SK-MEL-5 TRPM1-promoter luciferase, 24 h; % of positive control, neutral wells = 0. actives 0.75% (n = 300,000). activation, % at 12.5 µM;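 active means mean activation of at least 80% with every replicate also reaching 80%; inconclusive means mean reaches 80% but some replicate falls short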;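 further: 0% = neutral control wells and 100% = parthenolide positive control wells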
# The depositor's hits bear a star; ? = inconclusive; . = no result given. An excerpt weighted towards active compounds, which were near 3% of everything screened.
SMILES,esBAF inh,Wnt act,Statin myotox sup,MITF act
CNC(=O)C[C@@H]1CC[C@@H]2[C@H](COc3ccc(NC(=O)c4cscn4)cc3C(=O)N2C)O1,1,.,10,.
CC(=O)Nc1ccc(NC(=O)c2cc(=O)c3ccccc3o2)cc1,-1,3,31,30
O=C(NCC(c1ccc(F)cc1)N1CCOCC1)c1c(F)cccc1F (stereo unspecified),3,39*,7,3
Clc1ccc(/C=N/Nc2nnc(Cl)c3ccccc23)cc1,90*,11,-82,39
Cc1cc(C)n2nc(-c3ccccc3)cc2n1,43*,12,10,12
CC(C)CN(CCOc1cccc(N2C(=O)C3=C(CCCC3)C2=O)c1)CC(C)C,.,42*,.,-16
O=C(Cn1c(=O)n(CC2CCCO2)c(=O)c2ccccc21)c1ccc(Cl)c(Cl)c1 (stereo unspecified),0,.,80*,-7
CCC(=O)Nc1ccc2c(c1)C(=O)N(C)C[C@H](OC)[C@@H](C)CN(C(=O)C1CCC1)[C@@H](C)CO2,2,.,0,.
COc1ccc(NC(=O)Nc2ccc3c(c2)C(=O)N([C@H](C)CO)C[C@@H](C)[C@H](CN(C)S(=O)(=O)c2ccc(Cl)cc2)OCCCC[C@@H](C)O3)cc1,4,.,.,.
Cc1cc(C)c(NC(=O)Cn2nnc(C(=O)NCc3ccc4c(c3)OCO4)c2N)c(C)c1,-6,.,92*,-1
CO[C@@H]1CN(C)C(=O)c2ccc(NC(=O)C3CCOCC3)cc2OC[C@H](C)NC[C@H]1C,-8,.,-4,.
O=C(C[C@H]1CC[C@H]2[C@@H](COC[C@H](O)CN2Cc2ccccc2F)O1)N[C@@H]1CCN(Cc2ccccc2)C1,-6,.,3,.
O=C(COc1ncnc2ccccc12)c1ccc(Cl)cc1,?,10,-3,27
C[C@@H]1CCCCO[C@@H](CN(C)C(=O)Nc2ccc(C(F)(F)F)cc2)[C@@H](C)CN([C@H](C)CO)C(=O)c2cc(NC(=O)Nc3ccc(C(F)(F)F)cc3)ccc2O1,-10,.,.,.
COc1ccc(OC)c2sc(N3CCCCC3)nc12,46*,24,6,.
COc1c(OC(C)=O)ccc(/C=C/c2ccc3cccc(OC)c3n2)c1[N+](=O)[O-],.,32*,.,17
CCC(=O)N1N=C(c2cccs2)CC1c1ccc(C)cc1 (stereo unspecified),1,1,8,11
CN1C(=O)c2cc(NC(=O)c3ccccc3Cl)ccc2OC[C@@H]2O[C@H](CC(=O)O)CC[C@H]21,-1,.,-33,.
CNc1ncc(C(=O)c2ccc(Cl)c(Cl)c2)s1,77*,.,1,.
O=C(C[C@@H]1CC[C@@H]2[C@H](COC[C@@H](O)CN2C(=O)c2cccnc2)O1)NCc1ccc(Cl)cc1,1,.,-2,.
COc1ccc(NC(=O)Nc2ccc3c(c2)C(=O)N([C@@H](C)CO)C[C@@H](C)[C@H](CN(C)Cc2ccc(C(=O)O)cc2)OCCCC[C@H](C)O3)cc1,0,.,.,.
CCN1[C@@H]2c3ccc(-c4ccccc4)c(=O)n3C[C@@H]2[C@@H](CO)[C@@H]1C(=O)Nc1ccccc1,-1,.,30,.
C=C(C)C1Cc2cc3ccc(=O)oc3cc2O1 (stereo unspecified),.,.,.,38
CCCCC[C@@H](O)c1cc2ccccc2c(=O)o1,43*,11,0,-4
CC(C)(C)NC(=O)Nc1cccc(Cl)c1Cl,.,-5,.,5
SMILES,esBAF inh,Wnt act,Statin myotox sup,MITF act
CCC(=O)Nc1ccc2c(c1)C(=O)N(C)[C@@H]1CC[C@H](CC(=O)O)O[C@H]1CO2,0,.,20,.
CC(C)(C)C(=O)Cn1c(=O)n(CC2CCCO2)c(=O)c2ccccc21 (stereo unspecified),.,.,.,-3
O=C(CSc1nc2ccccc2[nH]1)N1CCCCC1,23,.,7,106*
O=[N+]([O-])c1ccccc1N/N=C/c1ccc2c(c1)OCO2,-14,53*,-75,22
COc1ccc(S(=O)(=O)Nc2ccc3c(c2)CC(=O)N([C@H](C)CO)C[C@H](C)[C@@H](CN(C)CC2CCCCC2)O3)cc1,3,.,54,.
O=C(CSc1ccc(-c2nc3ccccc3[nH]2)cn1)Nc1ccc2c(c1)OCCO2,46*,.,-39,146*
CCCOc1cccc(C(=O)O)c1,-4,-1,98*,-3
COc1ccc(C(=O)NCCN2CCOCC2)c(OC)c1,-3,-20,-3,-7
COc1cc(S(=O)(=O)N2CCN(c3ccccc3F)CC2)ccc1Cl,15,-3,78*,2
O=C(Nc1ccncc1)c1cc2ccccc2cc1O,53*,47*,7,71
Cc1cc(N/N=C/c2ccc3c(c2)OCO3)nc2ccccc12,.,-1,.,98*
